Experimental data reported in the supplement of paper PMC11732987, “Enantioselective OTUD7B fragment discovery through chemoproteomics screening and high-throughput optimisation” (Communications Chemistry, 2025).

Columns and labels:
Assay in all cases: log2 ratio of Biotin-Ahx-Ub-VS probe labelling (fragment/DMSO); higher = less target engagement (more negative = stronger competition), active = hit call of the paper (q ≤ 0.05, log2 ratio ≤ -1)
Conditions in all cases: compound concentration: 200 uM; treatment time: 3 h
USP19 = target: T1, USP19 (UniProt O94966)
T1 sequence (whole entry): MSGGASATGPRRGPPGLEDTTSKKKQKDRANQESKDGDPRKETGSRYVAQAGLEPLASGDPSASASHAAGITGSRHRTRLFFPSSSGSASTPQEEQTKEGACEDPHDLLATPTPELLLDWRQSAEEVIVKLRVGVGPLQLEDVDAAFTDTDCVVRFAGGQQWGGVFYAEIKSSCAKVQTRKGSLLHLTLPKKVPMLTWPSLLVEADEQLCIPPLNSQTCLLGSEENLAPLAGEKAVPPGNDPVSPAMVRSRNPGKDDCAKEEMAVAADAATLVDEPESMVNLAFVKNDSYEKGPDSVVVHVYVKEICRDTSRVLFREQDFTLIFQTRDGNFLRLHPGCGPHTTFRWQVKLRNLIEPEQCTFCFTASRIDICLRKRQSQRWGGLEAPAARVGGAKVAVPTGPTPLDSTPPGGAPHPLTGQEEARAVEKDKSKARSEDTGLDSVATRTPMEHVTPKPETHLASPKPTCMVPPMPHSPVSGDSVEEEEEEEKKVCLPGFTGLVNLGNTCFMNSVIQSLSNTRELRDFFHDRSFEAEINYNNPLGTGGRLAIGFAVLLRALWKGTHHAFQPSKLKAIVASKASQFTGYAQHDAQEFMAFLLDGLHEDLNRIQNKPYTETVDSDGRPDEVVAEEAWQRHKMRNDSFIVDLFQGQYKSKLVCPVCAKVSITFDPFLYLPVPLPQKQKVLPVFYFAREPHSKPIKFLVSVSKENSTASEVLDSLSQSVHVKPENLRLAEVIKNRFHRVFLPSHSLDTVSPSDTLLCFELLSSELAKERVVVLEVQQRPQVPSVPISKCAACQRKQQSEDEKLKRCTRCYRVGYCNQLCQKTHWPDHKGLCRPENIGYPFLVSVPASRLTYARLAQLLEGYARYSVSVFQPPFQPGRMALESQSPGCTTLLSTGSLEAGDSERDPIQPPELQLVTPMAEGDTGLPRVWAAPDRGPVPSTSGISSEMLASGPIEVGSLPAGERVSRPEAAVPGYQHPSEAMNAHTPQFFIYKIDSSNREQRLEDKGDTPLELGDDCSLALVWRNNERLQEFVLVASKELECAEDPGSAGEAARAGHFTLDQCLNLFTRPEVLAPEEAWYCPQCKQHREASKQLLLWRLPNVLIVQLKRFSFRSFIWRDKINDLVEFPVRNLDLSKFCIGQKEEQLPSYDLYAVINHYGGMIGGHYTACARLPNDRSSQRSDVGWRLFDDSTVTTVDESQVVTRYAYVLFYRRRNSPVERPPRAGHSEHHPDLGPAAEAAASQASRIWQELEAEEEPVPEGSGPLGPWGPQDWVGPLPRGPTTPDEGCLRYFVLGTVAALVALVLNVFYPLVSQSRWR
In short: (§1)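 The table lists average log2 ratios of fragment over vehicle, from an unpaired t-test on global-median-normalised Spectronaut label-free quantities. Proteins with ≥2 unique peptides were used. Samples were HEK293T lysate (495 µg) treated in triplicate with fragment at 200 µM or vehicle for 3 h, then with Biotin-Ahx-Ub-VS (0.5 µM final) for 1 h, with labelled DUBs NeutrAvidin-enriched and run by diaPASEF LC-MS/MS.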

USP22 = target: T2, USP22 (UniProt Q9UPT9)
T2 sequence (whole entry): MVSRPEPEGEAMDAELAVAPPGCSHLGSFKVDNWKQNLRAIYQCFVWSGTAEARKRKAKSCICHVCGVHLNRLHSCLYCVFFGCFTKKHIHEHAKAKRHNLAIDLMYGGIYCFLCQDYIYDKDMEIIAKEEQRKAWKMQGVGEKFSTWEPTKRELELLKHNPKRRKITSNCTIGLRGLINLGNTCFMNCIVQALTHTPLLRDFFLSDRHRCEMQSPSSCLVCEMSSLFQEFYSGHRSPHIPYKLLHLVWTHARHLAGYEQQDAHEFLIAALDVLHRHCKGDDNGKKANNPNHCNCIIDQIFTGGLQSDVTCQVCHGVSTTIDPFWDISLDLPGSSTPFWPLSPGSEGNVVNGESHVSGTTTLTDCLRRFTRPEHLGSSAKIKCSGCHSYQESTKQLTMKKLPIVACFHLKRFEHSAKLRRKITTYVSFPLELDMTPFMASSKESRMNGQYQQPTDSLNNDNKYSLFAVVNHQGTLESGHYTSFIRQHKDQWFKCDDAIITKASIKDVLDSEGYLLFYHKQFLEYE
In short: as §1

USP24 = USP24 (UniProt Q9UPU5)
In short: as §1

USP25 = target: T3, USP25 (UniProt Q9UHP3)
T3 sequence (whole entry): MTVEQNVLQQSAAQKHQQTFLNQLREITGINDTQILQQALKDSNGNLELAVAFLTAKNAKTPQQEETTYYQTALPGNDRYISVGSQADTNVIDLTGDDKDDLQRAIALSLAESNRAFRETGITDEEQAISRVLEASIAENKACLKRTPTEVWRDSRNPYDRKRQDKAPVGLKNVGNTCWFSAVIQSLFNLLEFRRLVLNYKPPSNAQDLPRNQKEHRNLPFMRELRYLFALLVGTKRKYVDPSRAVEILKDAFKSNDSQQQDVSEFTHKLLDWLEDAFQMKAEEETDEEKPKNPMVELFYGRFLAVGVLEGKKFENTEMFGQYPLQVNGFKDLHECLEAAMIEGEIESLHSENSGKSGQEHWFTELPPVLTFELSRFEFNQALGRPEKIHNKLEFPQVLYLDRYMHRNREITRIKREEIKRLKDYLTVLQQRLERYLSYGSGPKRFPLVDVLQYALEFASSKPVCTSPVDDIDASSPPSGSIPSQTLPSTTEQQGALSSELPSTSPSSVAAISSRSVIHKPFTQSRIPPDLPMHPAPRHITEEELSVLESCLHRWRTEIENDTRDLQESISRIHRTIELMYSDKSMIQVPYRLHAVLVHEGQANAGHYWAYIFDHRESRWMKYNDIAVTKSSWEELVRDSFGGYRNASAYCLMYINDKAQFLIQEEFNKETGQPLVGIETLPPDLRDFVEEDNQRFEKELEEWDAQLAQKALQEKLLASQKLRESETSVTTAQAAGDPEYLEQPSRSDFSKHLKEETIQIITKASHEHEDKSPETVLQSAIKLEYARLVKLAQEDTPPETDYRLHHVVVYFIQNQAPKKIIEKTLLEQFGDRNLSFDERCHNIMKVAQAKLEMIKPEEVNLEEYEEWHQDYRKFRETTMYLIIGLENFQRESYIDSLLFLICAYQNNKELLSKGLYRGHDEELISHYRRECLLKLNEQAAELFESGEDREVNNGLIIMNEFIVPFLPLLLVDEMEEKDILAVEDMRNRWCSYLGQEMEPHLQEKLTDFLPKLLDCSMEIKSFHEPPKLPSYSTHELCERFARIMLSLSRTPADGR
In short: as §1

USP28 = target: T4, USP28 (UniProt Q96RU2)
T4 sequence (whole entry): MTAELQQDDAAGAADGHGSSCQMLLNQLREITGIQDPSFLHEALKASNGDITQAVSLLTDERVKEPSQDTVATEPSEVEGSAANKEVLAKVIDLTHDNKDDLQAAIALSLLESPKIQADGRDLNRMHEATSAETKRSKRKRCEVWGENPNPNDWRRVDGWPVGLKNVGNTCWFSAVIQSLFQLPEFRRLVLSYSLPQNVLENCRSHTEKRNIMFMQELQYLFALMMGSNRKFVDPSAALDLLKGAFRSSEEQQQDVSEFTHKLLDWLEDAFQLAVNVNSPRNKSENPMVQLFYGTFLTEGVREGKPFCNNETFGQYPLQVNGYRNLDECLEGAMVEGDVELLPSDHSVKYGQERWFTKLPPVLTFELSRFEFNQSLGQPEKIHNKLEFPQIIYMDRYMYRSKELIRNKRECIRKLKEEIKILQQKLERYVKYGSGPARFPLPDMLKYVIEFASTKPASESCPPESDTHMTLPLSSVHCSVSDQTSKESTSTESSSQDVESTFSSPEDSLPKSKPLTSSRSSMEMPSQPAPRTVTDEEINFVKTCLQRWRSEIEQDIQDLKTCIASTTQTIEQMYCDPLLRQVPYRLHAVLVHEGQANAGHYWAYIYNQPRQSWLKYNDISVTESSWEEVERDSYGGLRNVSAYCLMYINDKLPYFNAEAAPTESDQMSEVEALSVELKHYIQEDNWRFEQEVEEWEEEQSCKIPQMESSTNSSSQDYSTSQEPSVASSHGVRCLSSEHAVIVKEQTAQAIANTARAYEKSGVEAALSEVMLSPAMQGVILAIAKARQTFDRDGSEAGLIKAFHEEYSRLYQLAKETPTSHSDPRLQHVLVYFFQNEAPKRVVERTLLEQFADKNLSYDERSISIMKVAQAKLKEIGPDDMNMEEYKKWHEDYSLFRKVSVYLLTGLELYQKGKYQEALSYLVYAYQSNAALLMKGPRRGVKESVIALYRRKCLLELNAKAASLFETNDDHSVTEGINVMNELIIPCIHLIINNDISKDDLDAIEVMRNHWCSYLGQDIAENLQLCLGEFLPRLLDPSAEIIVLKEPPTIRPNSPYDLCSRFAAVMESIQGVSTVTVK
In short: as §1

Measured: log2 ratio of Biotin-Ahx-Ub-VS probe labelling

Chain of USP24 (Q9UPU5 whole entry): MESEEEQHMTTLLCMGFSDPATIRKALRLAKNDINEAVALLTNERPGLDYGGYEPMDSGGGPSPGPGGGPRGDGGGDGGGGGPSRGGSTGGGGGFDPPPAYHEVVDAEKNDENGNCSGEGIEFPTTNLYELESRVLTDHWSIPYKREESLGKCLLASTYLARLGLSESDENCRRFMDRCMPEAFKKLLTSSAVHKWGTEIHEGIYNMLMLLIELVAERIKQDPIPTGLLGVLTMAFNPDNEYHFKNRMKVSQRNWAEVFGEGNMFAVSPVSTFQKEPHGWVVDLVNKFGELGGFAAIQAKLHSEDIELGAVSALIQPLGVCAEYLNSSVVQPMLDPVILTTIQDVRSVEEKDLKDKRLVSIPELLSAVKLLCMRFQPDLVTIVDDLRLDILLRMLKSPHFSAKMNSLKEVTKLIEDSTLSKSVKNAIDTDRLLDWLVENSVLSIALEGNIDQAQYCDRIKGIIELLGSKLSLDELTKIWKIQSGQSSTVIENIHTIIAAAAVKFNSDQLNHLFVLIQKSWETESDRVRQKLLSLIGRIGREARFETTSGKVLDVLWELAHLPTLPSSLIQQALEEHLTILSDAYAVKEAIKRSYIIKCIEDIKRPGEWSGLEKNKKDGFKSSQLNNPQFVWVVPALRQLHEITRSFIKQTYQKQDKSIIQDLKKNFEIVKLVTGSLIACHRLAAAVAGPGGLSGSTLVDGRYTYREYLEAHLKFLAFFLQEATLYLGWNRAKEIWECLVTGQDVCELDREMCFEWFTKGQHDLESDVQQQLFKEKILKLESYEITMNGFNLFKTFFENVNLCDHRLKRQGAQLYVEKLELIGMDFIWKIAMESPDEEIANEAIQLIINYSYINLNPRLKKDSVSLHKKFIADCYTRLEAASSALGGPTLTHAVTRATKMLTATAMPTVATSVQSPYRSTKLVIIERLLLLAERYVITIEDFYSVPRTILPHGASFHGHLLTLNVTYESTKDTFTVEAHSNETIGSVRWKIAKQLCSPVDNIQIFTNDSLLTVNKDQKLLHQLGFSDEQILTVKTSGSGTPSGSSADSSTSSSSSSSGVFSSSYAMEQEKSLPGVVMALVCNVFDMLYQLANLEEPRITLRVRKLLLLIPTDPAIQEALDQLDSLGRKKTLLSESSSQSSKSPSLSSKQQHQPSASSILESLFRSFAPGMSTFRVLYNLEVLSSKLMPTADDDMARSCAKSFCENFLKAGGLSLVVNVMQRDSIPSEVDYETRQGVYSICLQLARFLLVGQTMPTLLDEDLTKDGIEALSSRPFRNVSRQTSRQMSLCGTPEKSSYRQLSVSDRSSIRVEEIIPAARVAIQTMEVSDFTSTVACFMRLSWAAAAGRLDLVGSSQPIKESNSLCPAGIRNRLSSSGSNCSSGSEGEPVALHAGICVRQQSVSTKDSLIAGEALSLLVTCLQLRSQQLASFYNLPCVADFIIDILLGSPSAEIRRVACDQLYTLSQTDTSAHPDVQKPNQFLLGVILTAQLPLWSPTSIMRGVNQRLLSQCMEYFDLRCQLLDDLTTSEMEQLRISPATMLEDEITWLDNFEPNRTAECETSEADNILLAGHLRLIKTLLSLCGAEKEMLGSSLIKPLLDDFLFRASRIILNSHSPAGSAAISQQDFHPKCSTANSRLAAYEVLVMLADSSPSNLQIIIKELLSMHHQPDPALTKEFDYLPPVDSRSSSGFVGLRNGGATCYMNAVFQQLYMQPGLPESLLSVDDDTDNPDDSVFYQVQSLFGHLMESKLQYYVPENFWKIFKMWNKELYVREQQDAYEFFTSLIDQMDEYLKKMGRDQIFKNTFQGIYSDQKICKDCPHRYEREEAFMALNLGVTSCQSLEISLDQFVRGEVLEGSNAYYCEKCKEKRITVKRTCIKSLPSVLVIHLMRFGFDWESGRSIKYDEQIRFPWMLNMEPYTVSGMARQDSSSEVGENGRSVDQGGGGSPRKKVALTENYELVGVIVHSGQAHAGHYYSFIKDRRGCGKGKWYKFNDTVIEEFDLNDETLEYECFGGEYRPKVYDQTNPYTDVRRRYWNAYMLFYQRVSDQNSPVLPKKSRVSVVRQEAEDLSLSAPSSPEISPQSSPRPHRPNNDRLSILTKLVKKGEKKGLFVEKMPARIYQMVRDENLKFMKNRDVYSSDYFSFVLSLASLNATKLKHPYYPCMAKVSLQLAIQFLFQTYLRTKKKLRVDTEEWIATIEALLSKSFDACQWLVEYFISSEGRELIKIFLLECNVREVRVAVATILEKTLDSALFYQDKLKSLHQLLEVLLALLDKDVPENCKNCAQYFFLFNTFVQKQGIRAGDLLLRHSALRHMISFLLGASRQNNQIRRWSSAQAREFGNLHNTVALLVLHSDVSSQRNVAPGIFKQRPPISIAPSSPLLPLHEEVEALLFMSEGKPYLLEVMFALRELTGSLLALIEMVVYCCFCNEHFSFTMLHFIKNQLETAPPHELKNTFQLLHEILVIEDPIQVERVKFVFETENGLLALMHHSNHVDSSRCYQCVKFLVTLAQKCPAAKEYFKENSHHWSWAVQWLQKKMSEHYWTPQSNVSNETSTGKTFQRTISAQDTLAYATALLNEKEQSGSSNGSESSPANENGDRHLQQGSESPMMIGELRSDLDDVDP

Cl.Cn1nc2c(c1CNC(=O)CCl)CCCC2
inactive: USP19 0.00104 | USP22 -0.0746 | USP24 -0.0442 | USP25 -0.147 | USP28 -0.325
